Activity calls are given as the source filed them. Unless noted, no rule for the calls is given here.
Columns and labels:
[1] = anti-His antibody binders, primary screen, artefact control for SMM control protein annotation, biochemical, small-molecule microarray, 635 nm fluorescence (AID 1128); conditions: anti-His Alexa647 antibody binding, higher = more signal;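 also: score merges feature fluorescence with signal-to-noise for each printed compound spot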
[2] = test system: Human papillomavirus type 1a E7 protein (residues 1-88); test: HPV1a E7 small-molecule binders, primary screen, biochemical, small-molecule microarray, residues 1-88, 635 nm (AID 1129); conditions: small-molecule microarray binding, fluorescence 635 nm; higher = more signal
[3] = target: Focal adhesion kinase 1 (Homo sapiens) (UniProt Q05397); test: small-molecule microarray binders of FAK, primary screen, biochemical, 635/667 nm fluorescence, BSA, DTT (AID 1130); conditions: PTK2 binding, 635 nm fluorescence, higher = more signal;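 also: composite of spot emission at 667 nm and signal to noise over triplicate slides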
[4] = test system: Fibrinogen (Alexa647-labelled); test: fibrinogen binders on compound microarrays, profiling panel, artefact control for SMM control-protein annotation, biochemical, small-molecule microarray, 635/667 nm fluorescence (AID 1131); conditions: fibrinogen-A647 binding fluorescence, higher = more signal;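 also: z-score merges 667 nm fluorescence with per-spot signal-to-noise over triplicate slides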
[5] = target: Follistatin (Homo sapiens) (UniProt P19883); test: follistatin binders on small-molecule microarrays, primary screen, biochemical, small-molecule microarray, 635/667 nm fluorescence (AID 1132); conditions: FST binding, 635 nm fluorescence, higher = more signal
[6] = target: Fibroblast growth factor 2 (Homo sapiens) (UniProt P09038); test: FGF2 binders on small-molecule microarrays, primary screen, biochemical, small-molecule microarray, 635/667 nm fluorescence (AID 1133); conditions: small-molecule microarray binding, FGF2, fluorescence 635/667; higher = more signal
[7] = mitochondrial membrane potential change in A549 cells, profiling panel, cell-based, JC-1 fluorescence, basal, 24 h, 100 nL (AID 1138); conditions: higher = more signal;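 also: A549 lung adenocarcinoma cells under basal conditions with no added stimulus; test concentration not given here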
Lefty1 = Lefty1 binders on small-molecule microarrays, primary screen, biochemical, small-molecule microarray, 635/667 nm fluorescence (AID 1139); conditions: small-molecule microarray binding, fluorescence 635/667; higher = more signal
[8] = test system: wheat germ agglutinin (Triticum aestivum), Alexa647-labelled; test: wheat germ agglutinin binders on compound microarrays, profiling panel, artefact control for SMM control-protein annotation, biochemical, small-molecule microarray, 635/667 nm fluorescence (AID 1140); conditions: WGA-A647 binding, 635 nm fluorescence, higher = more signal;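 also: score merges 667 nm feature emission with signal to noise over triplicate slides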
[9] = target: Luciferin 4-monooxygenase (Photinus pyralis) (UniProt P08659); test: firefly luciferase enzyme inhibitors, primary screen, biochemical, luminescence, purified enzyme, 2006 set (AID 1141); conditions: SteadyGlo luminescence, 30 min, higher = more signal, called active from +8 up or from −8 down;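 also: cell-free assay with purified firefly luciferase at 100 ng per well in PBS; test concentration not given here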
[10] = test system: Wnt5a (protein binding on small-molecule microarray); test: Wnt5a binders on small-molecule microarray, primary screen, biophysical, 635/667 nm fluorescence (AID 1142); conditions: 635 nm fluorescence, higher = more signal;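 also: fluorescence read at 667 nm with signal to noise per printed feature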
[11] = cell viability in Huh7 cells, primary screen, cytotoxicity control for HCV replication inhibitor project, CellTiter-Glo luminescence, basal, 48 h (AID 1143); conditions: Huh7 HCV replicon, higher = more signal, called active from +8 up or from −8 down;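 also: Huh7 hepatoma cells carrying a hepatitis C replication reporter with no stimulus; test concentration not given here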
[12] = P. aeruginosa biofilm formation inhibitors, primary screen, PAO1 strain, BacTiter-Glo luminescence, LB-PBS (AID 1144); conditions: 12 h, higher = more signal
[13] = CREB reporter modulators without forskolin, primary screen, cell-based, PC12, CRE-LacZ reporter, unstimulated (AID 1145); conditions: no forskolin, luminescence, 4.5 h, higher = more signal, called active from +8 up or from −8 down
[14] = CREB reporter modulators under forskolin, primary screen, cell-based, PC12, CRE-LacZ reporter, forskolin-stimulated (AID 1146); conditions: luminescence, 4.5 h, higher = more signal, called active from +8 up or from −8 down;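 also: PC12 cells with 6xCRE LacZ reporter stimulated by forskolin 10 µM; beta-galactosidase reporter signal reflecting CREB driven transcription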
[15] = target: Streptavidin (Streptomyces avidinii) (UniProt P22629); test: streptavidin binders on small-molecule microarray, primary screen, artefact control for SMM compound annotation, biophysical, 635/667 nm fluorescence (AID 1147); conditions: streptavidin binding, higher = more signal;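 also: signal reflects streptavidin binding to arrayed compounds as a control protein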
[16] = small-molecule binders of probe aInhba, primary screen, biochemical, small-molecule microarray, 635/667 nm fluorescence (AID 1148); conditions: higher = more signal;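 also: score merges 667nm spot fluorescence with signal-to-noise for antibody binding to printed compounds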
Torsin-1A (Homo sapiens) [17] = target: Torsin-1A (Homo sapiens) (UniProt O14656); test: torsin A binders from cell lysate, primary screen, small-molecule microarray, wild-type, 635/667 nm (AID 1149); conditions: COS7 hTOR1A-WT lysate, 635 nm fluorescence, higher = more signal
Torsin-1A (Homo sapiens) [18] = target: Torsin-1A (Homo sapiens) (UniProt O14656); test: small-molecule binders of mutant TOR1A in lysate, primary screen, cell lysate, small-molecule microarray, COS7 lysate, 635/667 nm fluorescence (AID 1150); conditions: COS7 hTOR1A mutant lysate, 635 nm fluorescence, higher = more signal;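 also: score pools 667 nm emission and signal to noise measuring lysate protein binding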
[19] = test system: Sonic hedgehog protein (Shh); test: small-molecule binders of Shh protein, primary screen, biochemical, small-molecule microarray, 635/667 nm fluorescence (AID 1151); conditions: small-molecule microarray binding, 635 nm fluorescence; higher = more signal;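 also: Shh protein binding to compounds spotted on small-molecule microarray slides; score combines spot fluorescence intensity with signal-to-noise across triplicate slides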

Sequence of Focal adhesion kinase 1 (Homo sapiens) (Q05397 whole entry, looked up): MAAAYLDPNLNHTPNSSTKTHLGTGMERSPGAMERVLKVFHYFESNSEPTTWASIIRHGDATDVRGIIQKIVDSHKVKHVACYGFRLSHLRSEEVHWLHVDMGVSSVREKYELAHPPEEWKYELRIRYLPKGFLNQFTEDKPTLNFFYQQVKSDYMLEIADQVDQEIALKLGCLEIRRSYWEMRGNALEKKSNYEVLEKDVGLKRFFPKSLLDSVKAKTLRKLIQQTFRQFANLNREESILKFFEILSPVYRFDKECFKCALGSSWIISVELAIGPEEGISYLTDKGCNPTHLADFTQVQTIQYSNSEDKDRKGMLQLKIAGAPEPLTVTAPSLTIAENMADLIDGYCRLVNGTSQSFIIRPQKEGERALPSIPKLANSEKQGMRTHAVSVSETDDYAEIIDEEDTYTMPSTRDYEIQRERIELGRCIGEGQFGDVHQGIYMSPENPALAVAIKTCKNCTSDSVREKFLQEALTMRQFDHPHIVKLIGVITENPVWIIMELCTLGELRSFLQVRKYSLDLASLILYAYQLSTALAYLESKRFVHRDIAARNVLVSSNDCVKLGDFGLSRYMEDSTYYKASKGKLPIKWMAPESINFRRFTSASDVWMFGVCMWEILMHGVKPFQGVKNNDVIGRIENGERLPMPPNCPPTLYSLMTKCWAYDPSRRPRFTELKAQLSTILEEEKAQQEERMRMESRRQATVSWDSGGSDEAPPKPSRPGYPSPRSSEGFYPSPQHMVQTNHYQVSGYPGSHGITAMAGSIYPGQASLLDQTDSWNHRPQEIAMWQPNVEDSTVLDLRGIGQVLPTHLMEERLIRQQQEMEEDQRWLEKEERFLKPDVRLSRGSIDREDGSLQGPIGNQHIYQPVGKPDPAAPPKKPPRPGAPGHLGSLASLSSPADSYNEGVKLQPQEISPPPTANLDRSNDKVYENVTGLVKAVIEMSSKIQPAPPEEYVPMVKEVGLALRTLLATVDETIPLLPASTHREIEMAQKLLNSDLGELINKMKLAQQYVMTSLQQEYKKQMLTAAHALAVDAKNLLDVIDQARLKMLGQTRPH
Sequence of Fibroblast growth factor 2 (Homo sapiens) (P09038 whole entry, looked up): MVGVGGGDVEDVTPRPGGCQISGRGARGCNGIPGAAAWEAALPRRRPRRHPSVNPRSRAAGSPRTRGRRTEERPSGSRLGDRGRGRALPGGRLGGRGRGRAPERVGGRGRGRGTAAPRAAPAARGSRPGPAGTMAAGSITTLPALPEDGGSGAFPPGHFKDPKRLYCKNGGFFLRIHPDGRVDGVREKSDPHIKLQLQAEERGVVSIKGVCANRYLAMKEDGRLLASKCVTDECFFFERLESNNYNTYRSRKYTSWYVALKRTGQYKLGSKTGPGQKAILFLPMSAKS
Sequence of Streptavidin (Streptomyces avidinii) (P22629 whole entry, looked up): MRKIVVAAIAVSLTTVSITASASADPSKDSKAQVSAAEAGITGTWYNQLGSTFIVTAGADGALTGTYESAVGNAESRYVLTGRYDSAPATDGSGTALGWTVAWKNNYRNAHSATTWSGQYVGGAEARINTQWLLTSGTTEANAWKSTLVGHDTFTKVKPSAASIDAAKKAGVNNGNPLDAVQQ
Sequence of Torsin-1A (Homo sapiens) (O14656 whole entry, looked up): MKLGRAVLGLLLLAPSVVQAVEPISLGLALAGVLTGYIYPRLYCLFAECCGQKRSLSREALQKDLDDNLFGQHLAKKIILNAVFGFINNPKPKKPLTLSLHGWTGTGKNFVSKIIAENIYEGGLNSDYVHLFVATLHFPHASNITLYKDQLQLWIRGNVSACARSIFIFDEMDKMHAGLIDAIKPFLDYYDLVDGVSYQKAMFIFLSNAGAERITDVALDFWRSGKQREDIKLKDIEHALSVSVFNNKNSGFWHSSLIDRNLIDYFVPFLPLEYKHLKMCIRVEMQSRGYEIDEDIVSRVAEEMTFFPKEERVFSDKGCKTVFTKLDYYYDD
Sequence of Follistatin (Homo sapiens) (P19883 whole entry, looked up): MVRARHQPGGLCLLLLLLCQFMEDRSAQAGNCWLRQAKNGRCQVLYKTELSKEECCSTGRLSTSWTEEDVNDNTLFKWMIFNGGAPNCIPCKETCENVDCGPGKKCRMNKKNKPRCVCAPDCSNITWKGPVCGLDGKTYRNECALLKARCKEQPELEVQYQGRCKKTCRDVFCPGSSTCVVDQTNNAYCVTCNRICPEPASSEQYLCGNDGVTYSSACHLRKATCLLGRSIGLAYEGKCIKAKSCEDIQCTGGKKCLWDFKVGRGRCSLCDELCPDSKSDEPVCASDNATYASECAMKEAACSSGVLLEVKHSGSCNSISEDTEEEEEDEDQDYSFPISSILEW
Sequence of Luciferin 4-monooxygenase (Photinus pyralis) (P08659 whole entry, looked up): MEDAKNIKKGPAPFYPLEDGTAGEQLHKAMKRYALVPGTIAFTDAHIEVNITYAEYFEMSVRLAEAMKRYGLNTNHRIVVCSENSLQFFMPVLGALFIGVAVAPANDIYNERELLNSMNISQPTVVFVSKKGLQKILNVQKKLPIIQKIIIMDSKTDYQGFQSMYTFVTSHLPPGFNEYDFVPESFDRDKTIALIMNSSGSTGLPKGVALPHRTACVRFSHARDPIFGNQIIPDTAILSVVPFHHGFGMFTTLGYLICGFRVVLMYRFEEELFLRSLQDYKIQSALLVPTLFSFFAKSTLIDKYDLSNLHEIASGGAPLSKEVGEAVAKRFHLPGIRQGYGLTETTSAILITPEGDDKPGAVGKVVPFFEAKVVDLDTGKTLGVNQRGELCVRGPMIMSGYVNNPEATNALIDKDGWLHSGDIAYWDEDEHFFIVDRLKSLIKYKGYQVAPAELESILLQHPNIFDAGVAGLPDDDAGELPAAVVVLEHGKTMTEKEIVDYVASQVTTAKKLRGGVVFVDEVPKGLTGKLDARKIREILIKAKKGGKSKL

Row | SMILES | composite z-score [1] | composite z-score [2] | composite z-score [3] | composite z-score [4] | composite z-score [5] | composite z-score [6] | z-score [7] | composite z-score (Lefty1) | composite z-score [8] | z-score [9] | composite z-score [10] | z-score [11] | z-score [12] | z-score [13] | z-score [14] | composite z-score [15] | composite z-score [16] | composite z-score (Torsin-1A (Homo sapiens) [17]) | composite z-score (Torsin-1A (Homo sapiens) [18]) | composite z-score [19]
1 | CC(C)CNC(=O)[C@@H]1c2ccccc2C(=O)N(CC23CC4CC(CC(C4)C2)C3)[C@H]1c1ccc(CO)cc1 | 1.94 | 1.14 | 0.257 | 0.592 | 0.466 | -0.0903 | 0.47 | 0.366 | 0.674 | 1.27 (inactive) | 0.0626 | -3.74 (inactive) | -1.44 (inactive) | -0.206 (inactive) | -0.401 (inactive) | 0.524 | -0.212 | -0.218 | 0.546 | 0.354
2 | CN1C=C(C(=O)OCCS(C)(=O)=O)C(C(=O)OCCS(C)(=O)=O)=CC(CCCO)=CC1c1ccc(CN2CCCC2)cc1 (stereo not given) | 1.29 | 1.26 | 0.666 | 0.894 | 1.06 | 0.546 | 3.43 | 1.23 | 0.837 | -2.16 (inactive) | 0.531 | -0.209 (inactive) | 0.356 (inactive) | 5.05 (inactive) | -0.267 (inactive) | 1.24 | 0.253 | 0.244 | 1.19 | 1.06
3 | COC(=O)[C@@]1(Cc2ccc(F)cc2)[C@H]2c3cc(C(=O)N4CCCC4)n(CCO)c3C[C@H]2CN1C(=O)c1ccccc1 | 0.896 | 1.05 | 1.51 | -2.15 | -0.212 | -0.862 | 1.44 | -0.0322 | 0.0962 | 1.74 (inactive) | 0.181 | -0.225 (inactive) | 0.452 (inactive) | 0.201 (inactive) | -0.773 (inactive) | 0.0865 | -0.0719 | -0.113 | 0.0413 | -1.69
4 | O=C1OCCC/C=C\[C@H]2OC34C=CCN(Cc5ccccc5)C(=O)[C@H]3N(CCCCCO)C(=O)[C@@H]4C12 (stereo not given in full) | -0.862 | -1.2 | -0.603 | -1.62 | -1.07 | -0.883 | 0.537 | -0.696 | -1.09 | -0.984 (inactive) | -0.238 | 0.255 (inactive) | 1.2 (inactive) | 0.732 (inactive) | 0.327 (inactive) | -1.26 | -0.186 | -0.234 | -1.75 | 0.168
5 | COCCOC(=O)N1C(=O)[C@@]2(c3cc(C#CC4=CCCCC4)ccc31)[C@H](C(=O)N1CCc3cc(OC)c(OC)cc3C1)[C@H]1C(=O)O[C@H](c3ccccc3)[C@H](c3ccccc3)N1[C@@H]2c1ccc(O)cc1 | 1.62 | 1.2 | 0.596 | 0.947 | 0.861 | 0.998 | -0.608 | 0.917 | 0.854 | -0.914 (inactive) | 0.718 | -0.447 (inactive) | 0.108 (inactive) | -0.321 (inactive) | -0.539 (inactive) | 1.85 | 0.467 | 0.544 | 1.23 | 1.67
6 | CN1C(=O)[C@]2(CCC(=O)OC(C)(C)C)N=C(c3ccc(OCCCO)cc3)O[C@@H]2c2ccccc21 | 1.2 | 1.23 | 0.488 | 0.95 | 1.44 | 1.55 | 1.85 | 0.853 | 0.182 | -2.79 (inactive) | 0.935 | -4.74 (inactive) | -0.598 (inactive) | 1.41 (inactive) | -0.572 (inactive) | -0.201 | 0.134 | 0.112 | 0.401 | 2.11
7 | COc1cc2c(cc1O)C(c1ccc(CN3CCCC3)cc1)N(Cc1ccc([N+](=O)[O-])o1)CC2 (stereo not given) | 0.27 | -0.96 | -0.537 | 0.121 | -0.147 | 0.253 | 1 | -0.606 | 0.522 | -0.659 (inactive) | -0.176 | -0.192 (inactive) | 0.85 (inactive) | 0.299 (inactive) | 0.292 (inactive) | -0.231 | -0.105 | 0.714 | 0.623 | -0.0987
8 | COC(=O)C1=CC(CCCO)=CC(c2ccc(CN3CCCC3)cc2)N(Cc2sc3ccccc3c2Cl)C=C1C(=O)OC (stereo not given) | 3.17 | 1.23 | 0.579 | 1.05 | 0.59 | 0.709 | 4.12 | 0.377 | 1.34 | -2.8 (inactive) | 1.25 | -3.24 (inactive) | -0.782 (inactive) | 0.209 (inactive) | -1.74 (inactive) | 1.85 | 0.662 | 0.591 | 1.88 | 0.836
9 | C=CCC(OC(C)=O)[C@@H]1[C@@H](N(Cc2ccc(-c3cccc(C(F)(F)F)c3)o2)C(=O)c2cccc3ccccc23)c2cc(OCCCO)ccc2N1C(=O)c1ccc2ccccc2c1 (stereo not given in full) | 0.272 | -0.582 | -0.118 | -0.425 | 0.839 | 0.101 | -0.251 | 0.429 | 0.0578 | 1.05 (inactive) | -0.12 | -1.6 (inactive) | -0.924 (inactive) | -0.71 (inactive) | 0.942 (inactive) | -0.332 | -0.118 | -0.0205 | -0.0418 | 1.23
10 | COCCOC(=O)N1C(=O)[C@@]2(c3cc(C#CC4(O)CCCCCC4)ccc31)[C@H](c1ccc(OCCO)cc1)N1[C@H](c3ccccc3)[C@H](c3ccccc3)OC(=O)[C@H]1[C@@H]2C(=O)N1CCCCCCC1 | 0.459 | 1.21 | 0.175 | 0.95 | 1.39 | 1.47 | -1.31 | 1.16 | 1.32 | -1.34 (inactive) | 0.539 | -4.81 (inactive) | -0.227 (inactive) | 0.212 (inactive) | -0.325 (inactive) | 1.68 | 1.63 | 1.12 | 1.12 | 2
